Compound activity as filed in PubChem BioAssay.
HT1080 IDH1KD tx – qHTS for induction of synthetic lethality in tumor cells producing 2HG: qHTS for the HT-1080-IDH1KD cell line; Potency, µM (titrated, usually from 46.1 µM), inactives show at the top dose activity, negative = toxicity, hits mostly cytotoxic; 2% of 360,000 active; HT-1080 IDH1 knockdown viability, ATP luminescence, 48 h;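 further: potency means the concentration at half of the fitted maximal effect; 0% = DMSO wells and -100% = cell-free medium wells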
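% activity derives from luminescence (CellTiter-Glo), normalised to DMSO and no-cell wells. HT-1080-IDH1KD cells, 750/well, had 48 h compound exposure at 37 °C.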
HT1080NT lethal – qHTS for induction of synthetic lethality in tumor cells producing 2HG: qHTS for the HT-1080-NT fibrosarcoma cell line. HT-1080-NT fibrosarcoma viability, CellTiter-Glo ATP luminescence, 48 h. 1.6% of 360,000 active. Potency, µM (highest dose often 46.1 µM), inactives show top-dose activity, negative = less viability, actives largely listed as cytotoxic;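 further: NT is the 2HG producing partner of a matched IDH1 knockdown line; potency means the concentration at half of the fitted maximal effect; 0% = DMSO-treated cells and -100% = media-only wells without cells; nearly all actives have a fitted effect of over 55% in size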
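Toxicity toward the 2HG-producing NT line was scored as %Activity, normalised to DMSO and no-cell wells, from CellTiter-Glo luminescence after 48 hours' treatment.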
IL-1B inflam inh – qHTS for Inhibitors of Inflammasome Signaling: IL-1-beta AlphaLISA Primary Screen. THP-1 LPS/ATP IL-1B secretion, AlphaLISA, 16 h; active compounds read low. 4.7% of 360,000 active. activity change, % at 57.5 µM; in the data active means activity change below about -50%; inconclusive means mostly about -30% to -49%
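THP-1 cells pretreated 1 hr with compounds (up to 57.5 uM final), then stimulated with LPS (250 ng/mL final) plus ATP (1.25 mM final); secreted IL-1B measured by AlphaLISA after 16 hr, decreased signal indicating inhibition.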
uPA generation – qHTS for Inhibitors of Cell Surface uPA Generation. cell surface uPA generation assay, qHTS. Potency, µM (series often up to 38.3 µM), for the others: at the highest dose activity change, negative = inhibition, hits mostly inhibitors. 0.31% of 330,000 active; active means well fitted inhibition curve with a large enough effect; inconclusive means small, poorly fitted or top-dose-only effect; inactive means no such curve, though single readings can be large or run the other way; tested in mouse RAW 264.7 cells; further: potency means the concentration at half of the fitted maximal effect; nearly all actives have a fitted effect of over 55% in size
DT40 TDP1 CPT – qHTS for Inhibitors of human tyrosyl-DNA phosphodiesterase 1 (TDP1): qHTS in cells in presence of CPT. Potency, µM (highest dose often 46.2 µM), for inactives: top-dose activity change, negative = growth inhibition, usual class: inhibitors. 12% of 420,000 active. chicken DT40 Tdp1-/-;hTDP1 cells + 20 nM CPT, ATP luminescence, 48 h; further: potency means the concentration at half of the fitted maximal effect; nearly all actives have a fitted effect of over 55% in size
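Cell growth measured by CellTiter-Glo luminescence after a minimum 48 h, 37 C compound exposure with 20 nM CPT in Tdp1-knockout DT40 cells stably expressing hTDP1, seeded 400/well; qHTS titration format.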
DT40 TDP1 no CPT – qHTS for Inhibitors of human tyrosyl-DNA phosphodiesterase 1 (TDP1): qHTS in cells in absence of CPT | 15% of 420,000 active | DT40 Tdp1-/- hTDP1 cells, no CPT, ATP luminescence, 48 h | Potency, µM (titrated, usually from 46.2 µM), inactives show top-dose activity change, negative = growth inhibition, most hits filed as inhibitors; further: potency means the concentration at half of the fitted maximal effect; nearly all actives have a fitted effect of over 55% in size
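DT40 Tdp1-/-;hTDP1 cells, no CPT (DMSO vehicle only), 400 cells/well; compounds pin-transferred; ≥48 hr, 37 °C; CellTiter-Glo 30 min RT dark, luminescence read.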
The depositor's hits bear a star; ? = inconclusive; nt = not tested or not shown; ! = a repeat was not active; [ ] = another dose, or the depositor's remark. Compounds with a hit are over-represented: about 19% of the library has one in this group of screens. Unless noted, the call rests on the fitted dose curve; in most records, active means well fitted curve in the direction sought with a large enough effect; inconclusive means small, poorly fitted or top-dose-only effect, or another doubt; inactive means no such curve, though single readings can be large; an effect the other way counts as inactive or inconclusive. Unless noted, on the % scale 0 is the no-effect control and ±100 the full control effect.

SMILES	HT1080 IDH1KD tx	HT1080NT lethal	IL-1B inflam inh	uPA generation	DT40 TDP1 CPT	DT40 TDP1 no CPT
O=C(NCc1ccccc1)C(c1cc2ccccc2o1)n1c(=O)c(-c2ccccc2)nc2ccccc21 (stereo not given)	-1.6%	2.3%	11.9	nt	14.6µM*	13µM*
CCOC(=O)C1(CC)Oc2ccccc2C(c2ccc(OC)cc2)=C1C(=O)OC (stereo not given)	-0.2%	5.0%	-29.1	5.3%	?	18.4µM*
Cn1ncc(Cl)c1C(=O)Nc1nc2ccc(Cl)cc2s1	-3.5%	-4.8%	16.9	-5.8%	16.4µM*	23.1µM*
Cc1ccccc1Nc1c([N+](=O)[O-])cncc1[N+](=O)[O-]	8.4%	-1.7%	8.5	-0.6%	?	14.6µM*
Cc1ccc(NC(=O)Cn2cnc3sc(C)c(S(=O)(=O)N4CCN(c5ncccn5)CC4)c3c2=O)cc1F	nt	nt	nt	nt	-23.9%	?
COCCOC(=O)c1c(C)oc2c1cc(NS(=O)(=O)c1ccc(Cl)c(C)c1)c1ccccc12	nt	nt	nt	nt	?	23.1µM*
COc1ccc(C(=O)NCC(c2cccnc2)N2CCN(c3ccccc3)CC2)cc1OC (stereo not given)	-7.7%	-0.1%	20.7	-1.9%	?	-21.0%
Cc1ccc(OCC(=O)NCC(=O)OCc2cc(=O)n3nc(CC(C)C)sc3n2)cc1	nt	nt	nt	nt	-24.0%	-19.6%
COc1ccc2c(c1)OC(C)CN(CCNC(=O)c1cccc(N3CCNC3=O)c1)C2 (stereo not given)	nt	nt	nt	nt	27.9%[9.04 µM]	-22.2%
Cc1ccc(-n2nc3c(N4CCC(C(=O)NCc5cccc(F)c5)CC4)nnc(C)c3c2C)cc1	?	?	?	-2.3%	?	18.4µM*
O=C(c1ccc(Cl)c(Cl)c1)N1CCC(=O)N(C(COCc2ccc(Cl)cc2)Cc2ccccc2)CC1 (stereo not given)	?	-16.0%	-73.1*	?	?	16.4µM*
Cc1ccc(-c2cc(C(=O)N/N=C/c3c(C)nn(-c4ccccc4)c3C)n[nH]2)s1	1.84µM*	1.64µM*	-4.3	?	0.651µM*	0.82µM*
Cc1cccc(C)c1NC(=O)c1nc(S(=O)(=O)Cc2ccccc2)ncc1Cl	8.2µM*	16.4µM*	-101.2*	2.8%	2.59µM*	2.91µM*
Cc1ccc(Nc2nc(NCc3ccco3)nc3nccnc23)cc1	nt	nt	nt	nt	?	-17.1%
COc1ccccc1OCCCCN1CCC(C)CC1	5.6%	15.8%	7.3	0.3%	3.0%	-3.9%
N#C/C(=C/c1ccc(N2CCCC2)c([N+](=O)[O-])c1)c1nc2ccccc2[nH]1	-0.7%	4.9%	-6.4	-6.1%	13µM*	14.6µM*
Nn1c(COc2ccccc2F)nnc1SCC(=O)NC1CCS(=O)(=O)C1 (stereo not given)	6.5%	14.2%	7.4	2.8%	0.3%	-11.7%
CCOC(=O)c1noc2ncnc(NCc3ccccc3OC)c12	nt	nt	nt	nt	?	-15.6%
O=C1C(Br)=C(c2ccccc2)C(c2ccccc2)=C1c1ccccc1	?	1.2%	-12.6	-3.5%	0.581µM*	0.92µM*
O=C(CSc1nc2ncccc2[nH]1)c1cccc([N+](=O)[O-])c1	6.8%	14.0%	-1.7	-7.2%	-1.2%	-28.1%
O=S(=O)(Nc1ccc2nc(-c3ccc(F)cc3)oc2c1)c1ccccc1	nt	nt	nt	nt	?	-28.8%
CCC(=O)N1CCc2cc(S(=O)(=O)NCCC(=O)N3CCN(Cc4ccccc4)CC3)ccc21	2.8%	0.1%	1.3	-2.5%	-14.5%	-27.8%
COc1ccc(-c2nc(SCC(=O)NCc3ccccc3Cl)n[nH]2)cc1	nt	nt	nt	nt	5.8µM*	7.31µM*
Nc1c(C(=O)N/N=C/c2ccc(F)cc2)oc2nc(-c3ccccc3)cc(-c3ccco3)c12	20.6µM*	?	nt	-0.2%	23.1µM*	10.3µM*
N#C/C(=C\c1ccc(-c2ccc(C(=O)O)cc2)o1)c1nc2ccccc2[nH]1	?	-11.6%	28.0	-5.3%	?	?
SMILES	HT1080 IDH1KD tx	HT1080NT lethal	IL-1B inflam inh	uPA generation	DT40 TDP1 CPT	DT40 TDP1 no CPT
Clc1cccc(-n2ncc3c(NC4CCCCC4)ncnc32)c1	nt	nt	nt	nt	?	18.4µM*
CN(C)C1CN(Cc2cn(Cc3cccc(C(F)(F)F)c3)nn2)S(=O)(=O)C1 (stereo not given)	2.9%	18.0%	9.3	nt	-4.4%	-11.3%
Cc1nn(CC(=O)Nc2ccc(S(N)(=O)=O)cc2)c(=O)c2ccccc12	-11.1%	-18.6%	23.4	-2.4%	17.3%	-4.1%
Cc1ccc(OCC(O)CN2CCN(Cc3ccc4c(c3)OCO4)CC2)c(C)c1 (stereo not given)	-29.7%	?	-60.0*!	2.0%	?	?
O=C(c1ccccc1)N(Cc1cccc(Br)c1)C1CCS(=O)(=O)C1 (stereo not given)	15.0%	-3.1%	0.0	-19.5%	-3.5%	3.2%
COc1cc(OC)cc(-c2sc3ccc(OC)cc3c2C#CC(C)(C)O)c1	?	-17.0%	-9.2	14.5%	-15.2%	-12.3%
CC(=O)c1cccc(NC(=O)N2C3CCCC2CC(NC(=O)C2CC2)C3)c1 (stereo not given)	-2.7%	-3.4%	24.1	3.5%	5.5%	3.4%
CCOC(=O)C1CCN(C(=O)Nc2cccc(Cl)c2)CC1	8.1%	6.9%	9.1	-3.3%	7.2%	-3.3%
COc1cccc(NC(=O)[C@@H]2CCC(=O)N2C2OC(=O)c3ccccc32)c1 (stereo not given in full)	-3.5%	-5.2%	17.0	-8.3%	10.8%	-8.5%
COc1ccc(-c2cc(C(=O)O)[nH]n2)cc1OC	-8.0%	-0.8%	-6.4	-4.7%	-8.5%	0.9%
COc1ccccc1CCNS(=O)(=O)c1ccc(N2CCCCS2(=O)=O)cc1	nt	nt	nt	nt	23.1µM*	20.6µM*
CCCCn1c(C(C)NC(=O)COC)nc2ccccc21 (stereo not given)	1.6%	-3.0%	0.0	1.3%	?	?
O=C(Nc1ccccc1)OCC1COC(c2ccccc2)(c2ccccc2)O1 (stereo not given)	10.7%	-0.8%	-69.0*	6.8%	1.5%	-2.4%
CC(C)C(N)c1csc(Nc2ccc(C(=O)c3ccccc3)cc2)n1 (stereo not given)	?	?	-59.7*	nt	?	?
Cc1ccn2c(NCc3ccccc3)c(-c3cccs3)nc2c1	-3.9%	-15.0%	0.0	-3.6%	16.4µM*	23.1µM*
